Cycloheximide cs = affects cycloheximide protein synthesis inhibition readout, counter-screen; max response, %; 300,000 tested, 12% active; cell reporter, cycloheximide protein synthesis inhibition counterscreen; in the data active = max response mostly above about 13%, no sharp cut-off; inactive = mostly below about 14%; note: read at 38.3 µM for the half of the compounds with a filed dose; 0% is about no effect
NS1 inh = inhibitors of influenza NS1 protein function; Potency, µM (highest dose often 46.1 µM), inactives show at the highest dose activity, positive = more growth; 270,000 tested, 0.4% active; AID 2326; calls by dose curve; note: potency is the fitted concentration of half-maximal effect; actives are rising curves; nearly all actives have a fitted effect of over 50% in size
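Compounds were scored for reversing the slow growth caused by influenza A NS1 in S. cerevisiae, measured by optical density at 600 nm. Assay medium contained 2% galactose at pH 6.0; NS1-free yeast of the same strain were the positive control.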
SARS PLP yeast = blocks SARS-CoV papain-like protease in a yeast assay; S. cerevisiae expressing SARS-CoV PLpro, growth rescue; Potency, µM (series often up to 32.9 µM), for the others: at the highest dose activity, positive = growth rescue, most hits filed as activators; 330,000 tested, 0.19% active; AID 485353; calls by dose curve; note: potency is the fitted concentration of half-maximal effect; 0% is about no effect; nearly all actives have a fitted effect of over 55% in size
Tb PYK inh = T. brucei pyruvate kinase inhibition | Q57TT1 | AID 624173 | Potency, µM (top dose mostly 76.8 µM), without a hit: at the highest dose activity, negative = inhibition, hits mostly inhibitors | 410,000 tested, 0.12% active | TbPYK enzyme, Kinase-Glo Plus ATP luminescence, 45 min; note: potency is the fitted concentration of half-maximal effect; % is set by controls: 0 for no effect and ±100 for the full control effect; nearly all actives have a fitted effect of over 50% in size
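Activity of T. brucei pyruvate kinase was followed by Kinase-Glo Plus luminescence after the enzyme reacted 45 min at room temperature with 130 uM ADP (final) and substrate. Test compounds were added before ADP at multiple concentrations.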
Shiga toxin inh = Shiga toxin inhibition; inhibition, % at 38.7 µM; 290,000 tested, 9.2% active; Vero cells, Shiga toxin protein synthesis inhibition reporter; in the data active = inhibition mostly above about 28%, no sharp cut-off; inactive = mostly below about 43%; note: 0% is about no effect
LmPK inhibitor = blocks Leishmania mexicana pyruvate kinase activity; 290,000 tested, 0.37% active; AID 1721; Q27686; purified LmPK, Kinase-Glo ATP luminescence, 1 h; Potency, µM (titrated, usually from 57.5 µM), inactives show at the highest dose activity change, negative = inhibition, most hits filed as inhibitors; note: potency is the fitted concentration of half-maximal effect; % is set by controls: 0 for no effect and ±100 for the full control effect
Target sequence (Q27686 whole entry, looked up): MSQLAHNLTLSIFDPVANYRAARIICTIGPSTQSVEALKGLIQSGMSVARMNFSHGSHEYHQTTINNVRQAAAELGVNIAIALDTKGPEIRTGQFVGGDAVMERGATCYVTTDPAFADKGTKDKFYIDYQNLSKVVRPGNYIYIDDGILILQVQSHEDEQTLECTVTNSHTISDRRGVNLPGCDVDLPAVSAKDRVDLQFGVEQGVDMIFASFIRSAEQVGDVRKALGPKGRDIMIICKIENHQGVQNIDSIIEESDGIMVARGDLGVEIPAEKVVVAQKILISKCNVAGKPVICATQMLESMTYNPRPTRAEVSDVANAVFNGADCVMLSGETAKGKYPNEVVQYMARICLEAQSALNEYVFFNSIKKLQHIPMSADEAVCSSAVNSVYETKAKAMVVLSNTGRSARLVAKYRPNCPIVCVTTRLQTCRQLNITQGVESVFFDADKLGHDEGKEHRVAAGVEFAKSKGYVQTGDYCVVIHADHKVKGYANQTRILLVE
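Purified LmPK (0.1 nM) with 0.5 mM PEP and 0.1 mM ADP in imidazole buffer pH 7.2 with MgCl2/KCl, 1 h at room temperature. ATP formed was read by luciferase luminescence and normalized to no-enzyme and uninhibited controls.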
Numbers without * were called inactive; ? = inconclusive; · = no result shown. Only a selection was taken, and hits are over-represented in it overall. Unless noted, calls come from the whole dose curve; as a rule, active = well fitted curve in the direction sought with a large enough effect; inconclusive = small, poorly fitted or top-dose-only effect, or another doubt; inactive = no such curve, though single readings can be large; an effect the other way counts as inactive or inconclusive.

SMILES	Cycloheximide cs	NS1 inh	SARS PLP yeast	Tb PYK inh	Shiga toxin inh	LmPK inhibitor
COC(=O)C(Cc1ccc(OC(=O)c2ccccc2Cl)cc1)N1Cc2ccccc2C1=O (centres undefined)	22*	17%	-4%	-2%	38	1%
CCOC(=O)c1c(N)sc(-c2ccccc2)c1C	34*	6%	15%	-26%	68*	6%
CN(C)S(=O)(=O)c1ccc(/C(O)=C2/C(=O)C(=O)N(Cc3cccnc3)C2c2cccs2)cc1 (centres undefined)	1	15%	0%	0%	-4	-1%
O=C(O)[C@H](Cc1ccccc1)Nc1ccc([N+](=O)[O-])cn1	-1	-4%	1%	0%	-2	4%
O=C(NCCc1ccc(O)cc1)c1ccc(Cl)cc1	56*	-4%	5%	-7%	70*	2%
Cc1ccc(C(=O)OCC(=O)N2CCOCC2)c(C)c1	18*	-3%	1%	-4%	39	-1%
Cc1ccc(C)c2sc(N3CCN(C(=O)C(C)(C)C)CC3)nc12	·	·	·	3%	·	·
CC(=O)N1CCN(c2nc3ccc(Br)cc3s2)CC1	27*	0%	-6%	0%	53*	11%
COc1ccc2nc(NC(=O)c3cc(C)oc3C)sc2c1	18*	11%	-33%	-23%	36*	25µM*
N#Cc1ccccc1NC(=O)c1ccc2c(Cl)c3c(nc2c1)CCCC3	53*	-15%	?	2%	91*	4%
CC(=O)Nc1ccc(NC(=O)C2CCN(c3c(NC(C)=O)c(C)nn3-c3ccccc3)CC2)cc1	·	·	·	-3%	·	·
Cc1ccc(C(=O)COC(=O)c2cccs2)cc1	11	-3%	-5%	-14%	-2	?
CN1C(=O)C(C)(C)c2cc(S(=O)(=O)NCc3ccc(C(=O)NCc4ccco4)cc3)ccc21	-6	-1%	2%	2%	-3	-1%
Cc1ccc(N(CC(=O)NC2CCCC2)C(=O)c2nsc(Cl)c2Cl)cc1	30*	1%	-3%	5%	29*	11%
CC(C)(C)N(NC(=O)Nc1ccc(F)cc1)C(=O)c1ccccc1	-7	-1%	-10%	0%	-13	-1%
O=C1OC(C(=O)Nc2cc(C(F)(F)F)ccc2Cl)Cc2ccccc21 (centres undefined)	·	·	·	0%	·	·
CC(C)c1ccccc1NC(=O)Nc1nnc([C@@H]2C[C@H](O)[C@@H](CO)O2)s1	·	·	·	1%	·	·
CC(=O)N1CCN(C(=O)c2ccc(S(=O)(=O)Nc3ccccc3F)cc2)CC1	·	·	0%	6%	·	·
Cn1cc(C(=O)N/N=C/C(Br)=C/c2ccccc2)ccc1=O	2	0%	-48%	-8%	15	1%
CCOC(=O)c1c(/N=C/C2=C(O)CC(C)(C)CC2=O)sc(C(C)=O)c1C	23*	-9%	-2%	-3%	57*	0%
O=C(Cc1ccccc1)Nc1ccc(N2CCOCC2)cc1	28*	4%	0%	-19%	46*	-27%
CC(=O)Nc1ccccc1C(=O)OCC(=O)c1ccc2c(c1)OCCO2	32*	9%	6%	2%	98*	1%
CCOC(=O)C(=O)N/N=C(/c1ccccc1)c1ccc(OC)cc1	7	-7%	0%	4%	29	3%
O=C(COC(=O)c1c(F)cccc1F)c1ccc[nH]1	38*	-5%	-2%	-2%	82*	-10%
O=[N+]([O-])c1cccc(-c2nn(-c3ccccc3)cc2CO)c1	12*	1%	-3%	8%	27	-1%
SMILES	Cycloheximide cs	NS1 inh	SARS PLP yeast	Tb PYK inh	Shiga toxin inh	LmPK inhibitor
Cc1ccc(-c2c(C(=O)N3CCN(c4cccc(C)c4C)CC3)oc(=O)c3ccccc23)cc1	·	·	·	1%	·	·
O=C(O)/C=C/c1cn(-c2ccccc2)nc1-c1cccc([N+](=O)[O-])c1	-2	5%	-1%	0%	-10	5%
C/C(CC(=O)Nc1ccc(Cl)c(C(F)(F)F)c1)=N\NC(=O)c1cccc(O)c1	44*	-21%	-9%	-1%	68*	5%
Cc1cc(=O)oc2cc(NC(=O)c3ccccc3C(=O)O)ccc12	22*	-1%	0%	1%	65	0%
C/C(N)=C(/C#N)C(=O)CSc1nnc(Nc2c(C)cccc2C)s1	-1	?	20%	-10%	40	3%
Cn1ncc2c(Nc3ccc(-c4ccccc4)cc3)ncnc21	41*	-103%	-13%	0%	76*	-2%
Nc1ccc(-c2nc3c(ccc4ccccc43)[nH]2)cc1	25*	-36%	?	-3%	43*	0%
COc1ccccc1NC(CC(=O)c1ccccc1)C(=O)OCC(=O)c1ccc(F)cc1 (centres undefined)	49*	1%	-41%	-17%	60*	2%
N#CCCn1c(=O)c(-c2cc(F)cc(F)c2)nc2cnc(Oc3cccc(Cl)c3)nc21	·	·	·	2%	·	·
CCN(C(=O)CSc1nc(C)c(C)c(C)n1)C1CCS(=O)(=O)C1 (centres undefined)	·	·	6%	-15%	·	·
